This passage reports outcome and AC50 results from PubChem BioAssay (EPA / NIEHS).

Records with an inconclusive call do not appear. Activity calls are given as the source filed them. How the source made its calls: active means hit-call score of the fitted dose curve at least 0.9, where 1 is the maximum; inconclusive means response in the unintended direction; inactive means score below 0.9.

Test [1] concerns the target human Thromboxane A2 Receptor (TXA2), TBXA2R (gene 6915) (UniProt P21731). Description: NVS_GPCR_hTXA2: NovaScreen (NVS) G Protein-Coupled Receptor Assay for human Thromboxane A2 Receptor (TXA2) (AID 2283282).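 Further: actives reduce bound radioligand signal relative to DMSO baseline.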 The essentials: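 Cell-free radioligand binding on membrane protein from human platelets; radioligand displacement read by filter-based scintillation counting after 1 h. Primary screen in duplicate at 25 uM, actives then run in concentration series; loss of signal versus DMSO.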

Test [2] concerns the target guinea pig Bradykinin Receptor B2 (BK2), BDKRB2 (gene 100135486) (UniProt O70526). Description: NVS_GPCR_gBK2: NovaScreen (NVS) G Protein-Coupled Receptor Assay for guinea pig Bradykinin Receptor B2 (BK2) (AID 2283292). In short, it runs like this:
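Guinea pig ileum membrane preparation incubated 1 h with radioligand and test chemical; bound counts measured after filtration. Primary duplicate screening at 25 uM, then singleton concentration series with a 50 uM top dose; DMSO as baseline.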

The subject of test [3] is 5-hydroxytryptamine receptor 2C (pig). Nature of the test: NVS_GPCR_p5HT2C: NovaScreen (NVS) G Protein-Coupled Receptor Assay for pig Serotonin, 5-Hydroxytryptamine Receptor 2C (5HT2C) (AID 2283288). In short, it runs like this: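 Radioligand displacement on membranes from pig choroid plexus, detected by filter scintillation counting after 1 h. Tested first at a single 25 uM in duplicate, then in concentration-response for actives; DMSO served as baseline.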

For test [4], the target named is mouse Cholecystokinin, CCK1 Receptor (CCKA), Cckar (gene 12425) (UniProt O08786). Description: NVS_GPCR_mCCKAPeripheral: NovaScreen (NVS) G Protein-Coupled Receptor Assay for mouse Cholecystokinin, CCK1 Receptor (CCKA) (AID 2283285). In short, it runs like this: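 Chemicals were first screened in duplicate at 25 uM, with those meeting threshold (e.g., 30% inhibition) retested in singleton concentration series to 50 uM maximum. Binding of radioligand to mouse pancreatic membranes was read after 2 h by filtration and scintillation counting.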

Test [5] has as its target human Opioid Receptor Mu (Opiate Mu), OPRM1 (gene 4988) (UniProt P35372). Description: NVS_GPCR_hOpiate_mu: NovaScreen (NVS) G Protein-Coupled Receptor Assay for human Opioid Receptor Mu (Opiate Mu) (AID 2283290).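 Further: hits lower bound tracer signal versus DMSO meaning displacement of the ligand.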 In short, it runs like this: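 Cell-free radioligand binding to membranes from CHO cells expressing the receptor; bound tracer measured by filter-based scintillation counting 2.5 hours after dosing. Loss of signal versus DMSO baseline reflects displacement; primary screen at 25 uM in duplicate, actives followed up in concentration series.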

Test [6] concerns the target mouse Cholecystokinin, CCK2 Receptor (CCKB), Cckbr (gene 12426) (UniProt P56481). Description: NVS_GPCR_mCKKBCentral: NovaScreen (NVS) G Protein-Coupled Receptor Assay for mouse Cholecystokinin, CCK2 Receptor (CCKB) (AID 2283293). The essentials: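 Mouse forebrain membrane preparation incubated 2 h with chemical and radioligand; bound radioactivity counted after filtration. Single-concentration duplicate screen at 25 uM, then concentration series to 50 uM max for hits, DMSO as baseline.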

In test [7] the target is rat Serotonin, 5-Hydroxytryptamine Receptor (5HT), Non-Selective Binding, Htr1a (gene 24473) (UniProt P19327). Nature of the test: NVS_GPCR_r5HT_NonSelective: NovaScreen (NVS) G Protein-Coupled Receptor Assay for rat Serotonin, 5-Hydroxytryptamine Receptor (5HT), Non-Selective Binding (AID 2283295). The essentials:
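Rat cortex membrane preparation incubated 1 h with radioligand and test chemical; bound radioactivity counted after filtration. Screening began in duplicate at 25 uM with concentration-series follow-up; fitting relative to DMSO.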

In test [8] the target is human Opioid Receptor Delta 1 (Opiate D1), OPRD1 (gene 4985) (UniProt P41143). Nature of the test: NVS_GPCR_hOpiate_D1: NovaScreen (NVS) G Protein-Coupled Receptor Assay for human Opioid Receptor Delta 1 (Opiate D1) (AID 2283280). In short, it runs like this:
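Membrane preparations from CHO cells bearing the human receptor were incubated 1 h with test chemical, and bound radioligand was counted after filtration. Actives from 25 uM duplicate screening were retested in concentration-response.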

The target of test [9] is human Purinergic Receptor P2Y, P2RY1 (gene 5028) (UniProt P47900). Nature of the test: NVS_GPCR_hPY2: NovaScreen (NVS) G Protein-Coupled Receptor Assay for human Purinergic Receptor P2Y (AID 2283281). The essentials:
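Filtration scintillation readout of radioligand displacement on U937 extract, measured 1 h post-dosing. Single 25 uM duplicate screen, then singleton concentration series to 50 uM for chemicals passing threshold; DMSO as baseline.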

The target of test [10] is rat Gamma-Aminobutyric Acid Type B Receptor (GABBR), Gabbr1 (gene 81657) (UniProt Q9Z0U4). Nature of the test: NVS_GPCR_rGABBR: NovaScreen (NVS) G Protein-Coupled Receptor Assay for rat Gamma-Aminobutyric Acid Type B Receptor (GABBR) (AID 2283301). In short, it runs like this: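 Rat cortical membrane preparation, competitive radioligand binding for 1 h with filtration and scintillation readout. Actives from duplicate single-point 25 uM screening proceeded to concentration series with 50 uM top concentration.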
Chain of rat Gamma-Aminobutyric Acid Type B Receptor (GABBR), Gabbr1 (gene 81657) (Q9Z0U4 whole entry, looked up): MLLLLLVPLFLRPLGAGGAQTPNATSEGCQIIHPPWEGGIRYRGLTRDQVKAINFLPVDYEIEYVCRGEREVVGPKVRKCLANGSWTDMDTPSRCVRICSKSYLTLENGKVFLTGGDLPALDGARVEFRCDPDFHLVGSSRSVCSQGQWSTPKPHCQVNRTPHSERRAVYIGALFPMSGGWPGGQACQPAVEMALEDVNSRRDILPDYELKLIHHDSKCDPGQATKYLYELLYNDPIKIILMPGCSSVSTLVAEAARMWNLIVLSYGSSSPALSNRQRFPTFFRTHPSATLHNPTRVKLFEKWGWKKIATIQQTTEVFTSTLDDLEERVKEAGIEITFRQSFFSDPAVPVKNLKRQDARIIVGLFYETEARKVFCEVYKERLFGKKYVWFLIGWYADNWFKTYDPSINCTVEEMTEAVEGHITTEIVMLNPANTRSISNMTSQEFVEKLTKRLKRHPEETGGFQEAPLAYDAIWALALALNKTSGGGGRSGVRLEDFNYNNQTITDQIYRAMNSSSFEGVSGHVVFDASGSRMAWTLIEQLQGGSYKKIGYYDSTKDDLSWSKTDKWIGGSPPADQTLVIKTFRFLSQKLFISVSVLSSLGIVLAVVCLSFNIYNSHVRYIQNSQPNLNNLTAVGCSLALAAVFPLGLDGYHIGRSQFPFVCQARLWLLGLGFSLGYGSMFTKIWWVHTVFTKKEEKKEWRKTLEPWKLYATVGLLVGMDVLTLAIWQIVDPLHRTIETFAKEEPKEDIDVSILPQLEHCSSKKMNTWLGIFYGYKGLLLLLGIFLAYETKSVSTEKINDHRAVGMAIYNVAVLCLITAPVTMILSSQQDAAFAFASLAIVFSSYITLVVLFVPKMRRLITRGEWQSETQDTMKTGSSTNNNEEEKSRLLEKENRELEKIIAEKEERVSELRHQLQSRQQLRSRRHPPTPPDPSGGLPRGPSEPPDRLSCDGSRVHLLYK

For test [11], the system named is rabbit Platelet Activating Factor Receptor (PAF), gene 100354046. Nature of the test: NVS_GPCR_rabPAF: NovaScreen (NVS) G Protein-Coupled Receptor Assay for rabbit Platelet Activating Factor Receptor (PAF) (AID 2283287). In short, it runs like this:
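Rabbit platelet membrane preparation; radioligand displacement read by filter-based scintillation counting 1 h after dosing, loss of signal versus DMSO. Primary screen in duplicate at 25 uM, actives followed up in concentration series.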

Test [12] addresses rat Adrenergic Receptor, Beta (Adrb), Non-selective Binding, Adrb1 (gene 24925) (UniProt P18090). Description: NVS_GPCR_rAdrb_NonSelective: NovaScreen (NVS) G Protein-Coupled Receptor Assay for rat Adrenergic Receptor, Beta (Adrb), Non-selective Binding (AID 2283298). The essentials: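 Rat cortical membranes incubated 1 h with beta-adrenergic radioligand and test chemical; bound ligand measured by filtration and scintillation counting. Screen at 25 uM duplicate, then concentration series with 50 uM maximum; loss of signal versus DMSO.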

In test [13] the target is rat Serotonin, 5-Hydroxytryptamine Receptor 1 (5HT1), Non-Selective Binding, Htr1a (gene 24473) (UniProt P19327). Description: NVS_GPCR_r5HT1_NonSelective: NovaScreen (NVS) G Protein-Coupled Receptor Assay for rat Serotonin, 5-Hydroxytryptamine Receptor 1 (5HT1), Non-Selective Binding (AID 2283286). In short, it runs like this:
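Binding of a radioligand to rat cortex membranes is read by filtration and scintillation counting after 1 h. Compounds were screened at 25 uM in duplicate. Actives were then titrated to a top of 50 uM. DMSO is the baseline.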

For test [14], the target named is guinea pig Serotonin, 5-Hydroxytryptamine Receptor 4 (5HT4), HTR4 (gene 100135548) (UniProt O70528). Description: NVS_GPCR_g5HT4: NovaScreen (NVS) G Protein-Coupled Receptor Assay for guinea pig Serotonin, 5-Hydroxytryptamine Receptor 4 (5HT4) (AID 2283294). In short, it runs like this:
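Compounds first screened in duplicate at 25 uM, actives followed up in concentration series. Binding measured as displacement of specific radioligand from guinea pig striatal membranes, 1 h, filter-based scintillation read-out versus DMSO baseline.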

In test [15] the test system is rat Adrenergic, Alpha 1B Receptor (Adra1B), gene 24173. Nature of the test: NVS_GPCR_rAdra1B: NovaScreen (NVS) G Protein-Coupled Receptor Assay for rat Adrenergic, Alpha 1B Receptor (Adra1B) (AID 2283297). In short, it runs like this:
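Filter-binding radioligand competition on membranes from rat liver, read after 1 h by scintillation counting. Single-concentration duplicate screen at 25 uM, followed by concentration-response on actives, normalised to DMSO.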

Test [16] concerns the target human Orphanin, Opioid Related Nociceptin Receptor 1 (ORL1), OPRL1 (gene 4987) (UniProt P41146). Description: NVS_GPCR_hORL1: NovaScreen (NVS) G Protein-Coupled Receptor Assay for human Orphanin, Opioid Related Nociceptin Receptor 1 (ORL1) (AID 2283283). The essentials:
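Cell-free binding using HEK293-derived receptor protein: radioligand displacement measured by filter scintillation 1 hour after dosing. Primary testing at 25 uM in duplicate, followed by singleton concentration series up to 50 uM; DMSO served as negative control.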

Test [17] concerns the target rat Adrenergic, Alpha 1, Non-selective Receptor (Adra1), Adra1a (gene 29412) (UniProt P43140). Description: NVS_GPCR_rAdra1_NonSelective: NovaScreen (NVS) G Protein-Coupled Receptor Assay for rat Adrenergic, Alpha 1, Non-selective Receptor (Adra1) (AID 2283289). The essentials:
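Chemicals first screened in duplicate at 25 uM, then actives tested in concentration series up to 50 uM. Binding measured as displacement of radioligand from rat forebrain membrane receptors, 1 h, filtration with scintillation readout; DMSO baseline.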

Test [18] addresses rat Adrenergic, Alpha 1A Receptor (Adra1A), Adra1a (gene 29412) (UniProt P43140). Nature of the test: NVS_GPCR_rAdra1A: NovaScreen (NVS) G Protein-Coupled Receptor Assay for rat Adrenergic, Alpha 1A Receptor (Adra1A) (AID 2283296). In short, it runs like this: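 Filter radiodetection after 1 h competitive binding on CEC-pretreated rat cortical membranes. Duplicate single-point screening at 25 uM; active chemicals retested across concentration series.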

Chain of human Thromboxane A2 Receptor (TXA2), TBXA2R (gene 6915) (P21731 whole entry, looked up): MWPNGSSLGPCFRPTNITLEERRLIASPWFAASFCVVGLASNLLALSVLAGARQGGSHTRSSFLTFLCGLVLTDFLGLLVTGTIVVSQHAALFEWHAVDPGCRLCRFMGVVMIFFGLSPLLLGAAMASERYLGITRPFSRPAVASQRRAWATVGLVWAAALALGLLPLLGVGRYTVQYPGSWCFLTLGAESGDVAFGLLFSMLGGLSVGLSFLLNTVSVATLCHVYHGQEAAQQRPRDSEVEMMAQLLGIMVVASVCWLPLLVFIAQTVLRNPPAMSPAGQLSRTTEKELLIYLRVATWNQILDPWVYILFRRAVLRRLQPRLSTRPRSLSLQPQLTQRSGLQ
Chain of human Opioid Receptor Mu (Opiate Mu), OPRM1 (gene 4988) (P35372 whole entry, looked up): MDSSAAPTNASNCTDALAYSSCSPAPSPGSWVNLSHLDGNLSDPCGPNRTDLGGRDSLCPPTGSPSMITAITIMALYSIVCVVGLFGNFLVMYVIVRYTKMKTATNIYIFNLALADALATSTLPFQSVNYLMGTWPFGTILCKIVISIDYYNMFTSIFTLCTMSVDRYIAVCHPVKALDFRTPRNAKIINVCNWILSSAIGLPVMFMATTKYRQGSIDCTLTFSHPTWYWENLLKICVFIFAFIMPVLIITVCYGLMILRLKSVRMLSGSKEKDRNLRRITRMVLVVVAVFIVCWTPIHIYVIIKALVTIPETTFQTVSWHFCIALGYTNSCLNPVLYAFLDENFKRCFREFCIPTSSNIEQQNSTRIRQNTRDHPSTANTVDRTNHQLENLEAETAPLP
Chain of rat Adrenergic Receptor, Beta (Adrb), Non-selective Binding, Adrb1 (gene 24925) (P18090 whole entry, looked up): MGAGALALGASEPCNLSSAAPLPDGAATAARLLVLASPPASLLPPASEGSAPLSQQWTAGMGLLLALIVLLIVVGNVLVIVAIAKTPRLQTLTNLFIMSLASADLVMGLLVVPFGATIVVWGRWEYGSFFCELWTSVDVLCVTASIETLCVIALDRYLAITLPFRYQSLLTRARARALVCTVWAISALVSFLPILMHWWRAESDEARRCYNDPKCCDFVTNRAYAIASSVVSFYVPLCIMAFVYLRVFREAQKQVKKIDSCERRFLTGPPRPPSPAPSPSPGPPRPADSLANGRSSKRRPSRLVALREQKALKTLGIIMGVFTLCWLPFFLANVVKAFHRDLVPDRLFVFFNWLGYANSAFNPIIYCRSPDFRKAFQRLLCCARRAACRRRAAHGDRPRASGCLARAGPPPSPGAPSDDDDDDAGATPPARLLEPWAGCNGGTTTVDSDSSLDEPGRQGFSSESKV
Chain of mouse Cholecystokinin, CCK2 Receptor (CCKB), Cckbr (gene 12426) (P56481 whole entry, looked up): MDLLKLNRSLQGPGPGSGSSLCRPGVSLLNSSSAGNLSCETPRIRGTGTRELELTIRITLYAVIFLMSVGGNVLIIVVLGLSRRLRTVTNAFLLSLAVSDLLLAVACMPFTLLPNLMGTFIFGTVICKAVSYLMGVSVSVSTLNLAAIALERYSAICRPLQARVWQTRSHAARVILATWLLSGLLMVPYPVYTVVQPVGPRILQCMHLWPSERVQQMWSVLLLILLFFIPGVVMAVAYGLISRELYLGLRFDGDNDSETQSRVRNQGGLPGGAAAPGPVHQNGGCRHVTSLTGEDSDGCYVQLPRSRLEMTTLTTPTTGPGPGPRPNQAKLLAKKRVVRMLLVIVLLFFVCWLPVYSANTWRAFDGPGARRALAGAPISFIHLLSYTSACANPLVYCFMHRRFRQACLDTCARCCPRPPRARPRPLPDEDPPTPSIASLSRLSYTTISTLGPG
Chain of human Opioid Receptor Delta 1 (Opiate D1), OPRD1 (gene 4985) (P41143 whole entry, looked up): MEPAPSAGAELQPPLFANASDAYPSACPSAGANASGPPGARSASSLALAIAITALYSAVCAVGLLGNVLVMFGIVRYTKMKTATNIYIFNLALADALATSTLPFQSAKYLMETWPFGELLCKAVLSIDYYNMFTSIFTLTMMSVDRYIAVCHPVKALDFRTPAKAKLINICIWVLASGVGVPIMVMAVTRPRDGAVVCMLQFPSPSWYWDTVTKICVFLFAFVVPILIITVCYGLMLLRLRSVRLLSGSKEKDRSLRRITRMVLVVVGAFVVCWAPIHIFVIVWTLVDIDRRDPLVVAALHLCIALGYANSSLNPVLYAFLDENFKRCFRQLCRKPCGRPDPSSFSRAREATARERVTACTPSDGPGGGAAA
Chain of guinea pig Serotonin, 5-Hydroxytryptamine Receptor 4 (5HT4), HTR4 (gene 100135548) (O70528 whole entry, looked up): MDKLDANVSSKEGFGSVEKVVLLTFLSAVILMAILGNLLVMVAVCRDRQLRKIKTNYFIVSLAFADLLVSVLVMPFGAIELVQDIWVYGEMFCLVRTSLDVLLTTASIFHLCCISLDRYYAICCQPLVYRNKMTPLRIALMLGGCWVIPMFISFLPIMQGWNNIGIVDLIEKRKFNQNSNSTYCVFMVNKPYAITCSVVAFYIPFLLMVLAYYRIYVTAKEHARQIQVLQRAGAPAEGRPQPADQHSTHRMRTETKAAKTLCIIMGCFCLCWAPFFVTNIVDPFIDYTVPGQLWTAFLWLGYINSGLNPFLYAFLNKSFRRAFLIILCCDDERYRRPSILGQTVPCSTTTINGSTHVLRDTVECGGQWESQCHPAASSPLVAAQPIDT
Chain of rat Serotonin, 5-Hydroxytryptamine Receptor 1 (5HT1), Non-Selective Binding, Htr1a (gene 24473) (P19327 whole entry, looked up): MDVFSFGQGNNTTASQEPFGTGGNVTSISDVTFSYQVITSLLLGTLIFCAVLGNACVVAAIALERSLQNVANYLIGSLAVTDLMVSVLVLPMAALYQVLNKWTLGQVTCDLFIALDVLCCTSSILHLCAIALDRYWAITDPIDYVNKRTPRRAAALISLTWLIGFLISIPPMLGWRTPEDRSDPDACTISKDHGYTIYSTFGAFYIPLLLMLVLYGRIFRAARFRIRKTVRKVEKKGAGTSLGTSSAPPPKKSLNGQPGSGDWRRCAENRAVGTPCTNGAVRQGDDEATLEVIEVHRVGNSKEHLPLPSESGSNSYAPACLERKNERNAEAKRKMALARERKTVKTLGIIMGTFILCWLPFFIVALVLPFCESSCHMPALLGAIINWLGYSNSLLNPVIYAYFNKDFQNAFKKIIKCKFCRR
Chain of rat Serotonin, 5-Hydroxytryptamine Receptor (5HT), Non-Selective Binding, Htr1a (gene 24473) (P19327 whole entry, looked up): as above
Chain of human Purinergic Receptor P2Y, P2RY1 (gene 5028) (P47900 whole entry, looked up): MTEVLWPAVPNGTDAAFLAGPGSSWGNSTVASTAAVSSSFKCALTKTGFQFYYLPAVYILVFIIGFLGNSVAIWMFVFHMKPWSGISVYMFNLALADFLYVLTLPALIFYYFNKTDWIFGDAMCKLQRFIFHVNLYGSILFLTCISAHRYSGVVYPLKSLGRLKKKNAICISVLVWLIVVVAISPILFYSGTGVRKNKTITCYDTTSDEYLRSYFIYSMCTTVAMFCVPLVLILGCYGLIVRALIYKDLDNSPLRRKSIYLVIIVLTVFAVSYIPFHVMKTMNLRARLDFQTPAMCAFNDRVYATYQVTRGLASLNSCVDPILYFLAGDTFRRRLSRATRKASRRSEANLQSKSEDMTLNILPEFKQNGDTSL
Chain of guinea pig Bradykinin Receptor B2 (BK2), BDKRB2 (gene 100135486) (O70526 whole entry, looked up): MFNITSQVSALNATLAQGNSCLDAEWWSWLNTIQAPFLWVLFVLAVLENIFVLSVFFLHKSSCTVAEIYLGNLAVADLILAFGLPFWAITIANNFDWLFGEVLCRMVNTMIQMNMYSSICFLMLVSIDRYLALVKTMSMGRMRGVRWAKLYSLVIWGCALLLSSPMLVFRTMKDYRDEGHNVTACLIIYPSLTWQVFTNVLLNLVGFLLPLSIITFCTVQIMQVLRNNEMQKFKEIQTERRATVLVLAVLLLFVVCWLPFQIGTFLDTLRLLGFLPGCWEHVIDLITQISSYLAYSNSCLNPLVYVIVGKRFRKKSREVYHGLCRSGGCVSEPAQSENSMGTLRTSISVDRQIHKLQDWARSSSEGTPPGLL

In the case of `CC(C)(C)c1cc(O)c(C(C)(C)C)cc1O`, the outcome in test [1] was inactive.

On to `CCCCCCCCCCC`, for which, in [2], the compound was classed as inactive.

As for `NCCO`, the result in test [2] was inactive.

For `C=CCc1ccc(O)c(OC)c1`, in [3], the outcome was inactive.

`O=C(N[C@@H](Cc1ccccc1)[C@@H](O)C(=O)N1C[C@@H](O)[C@@H](O)C1)c1cc2cc(Cl)ccc2[nH]1`: the AC50 in test [4] is 11.9 µM (active); in test [5], 4.96 µM (active); in test [6] it was 8.74 µM (active). In test [7], the call was inactive.

Regarding `Nc1ccc2c(c1)C(=O)c1ccccc1C2=O`, the AC50 in [8] was 38.4 µM (active).

As for `O=C(O)CCCCC(=O)O`, in [9], the outcome was inactive.

Consider `Cc1oc(-c2ccccc2)nc1CCOc1cccc2c1ccn2CCC(=O)O`, for which the AC50 in [1] is 1.33 µM (active); in test [10], 15.9 µM (active).

As for `CCCCCCCCCCCC(=O)OC`, the outcome in test [9] was inactive.

As for `Oc1ccc2ccccc2c1N=Nc1ccccc1`, the AC50 in test [5] is 37.4 µM (active).

In the case of `COc1ccc(S(=O)(=O)N2C(=O)[C@@](c3ccccc3OC)(N3C[C@H](O)C[C@H]3C(=O)N(C)C)c3cc(Cl)ccc32)c(OC)c1`, the compound was called inactive in [8] and in [1]. In addition, the values for the AC50 in test [11] and in test [6] were 12.3 µM (active) and 25 µM (active), respectively.

For `CC(=O)C(C)=CC1C(C)=CCCC1(C)C` (stereo not given), the compound was classed as inactive in [7] and in test [12].

As for `COc1cc(S(=O)(=O)O)c(C)cc1N=Nc1c(O)ccc2cc(S(=O)(=O)O)ccc12`, the AC50 in [8] is 30 µM (active); in [13], 17.1 µM (active); in test [14] it was 41.9 µM (active). Moreover, in test [15], the outcome was inactive.

As to `COCCOC[C@H](CC1(C(=O)NC2CCC(C(=O)O)CC2)CCCC1)C(=O)Oc1ccc2c(c1)CCC2` (stereo not given in full), the result in test [16] and in [13] was inactive.

As to `C[Si]1(C)O[Si](C)(C)O[Si](C)(C)O[Si](C)(C)O1`, the compound was called inactive in [1].

In the case of `Cc1nc(-c2ccc3c(c2)CCN(CCC2CCC(NC(=O)/C=C/c4ccc(F)cc4)CC2)CC3)no1` (stereo not given), the outcome in test [12] was inactive.

For the compound `CN1CCN(Cc2cc(-c3ccc4[nH]c(=O)oc4c3)co2)[C@@H](c2ccc(F)cc2)C1`, in test [11], the call was inactive. Also, the concentration at half-maximal activity (AC50) in [3] is 0.25 µM (active); in test [17], 8.23 µM (active); in test [5] it was 22 µM (active); in [7] it was 0.0493 µM (active); in test [18], 10.3 µM (active); in [15] it was 22 µM (active).

Turning to `CCc1c(C(=O)NN2CCCCC2)nn(-c2ccc(Cl)cc2Cl)c1-c1ccc(Br)cc1`, the compound was classed as inactive in test [8], in [5] and in test [14]. In [7], the AC50 was 12 µM (active).

`Nc1ccccc1N`: the outcome in test [13] was inactive.

Take `CC(C)c1ccc(C(=O)N=C(N)N)cc1S(C)(=O)=O`: the outcome in test [12] was inactive.

Regarding `CCCCCCC(=O)OCC`, the call in test [14] was inactive.

Consider `Cc1c(C(=O)O)c(O)cc2c1C(=O)c1c(O)c([C@@H]3O[C@H](CO)[C@@H](O)[C@H](O)[C@H]3O)c(O)c(O)c1C2=O`, for which the compound was classed as inactive in [13].

Take `CCCCc1ccc2c(n1)[C@@H](c1ccc(OC)cc1C[C@H](C)C(=O)O)[C@H](C(=O)O)[C@H]2c1ccc2c(c1)OCO2`: the concentration at half-maximal activity (AC50) in test [6] is 20 µM (active).

With `Cc1nc(C)nc(N2C[C@@H](C)N(c3ccnc([C@@H](C)O)n3)[C@@H](C)C2)n1`, in test [14], the call was inactive.
